This is a sample that favours compounds with a hit; in the whole collection about 0.73% have one here.
TcdB inh: blocks C. difficile toxin B glycohydrolase activity; inhibition, % at 9.99 µM; AID 652162; TcdB glycohydrolase enzymatic assay, plate reader; 0.24% of 350,000 active; in the data active means inhibition above about 10%
Yp Topo-I inh: blocks Yersinia pestis topoisomerase I activity; Y. pestis Topo-I cleavage product accumulation, plate reader; activity, % at 10 µM; AID 504884; 0.064% of 360,000 active; in the data active means activity above about 50%, passing the limit was not always enough
Vc quorum ag-1: quorum light induction in luxS cqsA deficient V. cholerae; 0.16% of 350,000 active; V. cholerae BH1578 lux reporter, luminescence, 6 h; activation, % at 18.7 µM; in the data active means activation mostly above about 9.7%, no sharp cut-off
DUSP3 inh: inhibitors of human VHR1 phosphatase (DUSP3) | inhibition, % at 13.3 µM | recombinant VHR phosphatase, pNPP absorbance | 0.52% of 290,000 active | P51452; in the data active means inhibition above about 50%
BioA inh: BioA (M. tuberculosis) enzyme inhibition; AID 602481; purified M. tuberculosis BioA enzyme, plate reader; inhibition, % at 9.99 µM; 0.096% of 360,000 active; in the data active means inhibition above about 40%
Vc quorum ag-2: induces V. cholerae light production without autoinducers | shares compounds with Vc quorum ag-1 | V. cholerae BH1578 lux reporter, luminescence, 6 h | activation, % at 50 µM | 620 tested, under 10 active | AID 602243; call rule not given here
HeLa tox: HeLa cell viability loss at 24 h; shares compounds with Vc quorum ag-1; CellTiter-Glo ATP luminescence; activity change, negative = cytotoxicity, % at 35 µM; 25 tested, under 10 active; AID 624140;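 active means signal drop with fitted half-maximal concentration at or below twice the highest valid dose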
* marks the source's active call; other numbers are inactive results; i = inactive; x = not tested or not shown; + = active, no number.

SMILES	TcdB inh	Yp Topo-I inh	Vc quorum ag-1	DUSP3 inh	BioA inh	Vc quorum ag-2	others
COc1ccc(NC(=O)Nc2ccc3c(c2)CC(=O)N([C@@H](C)CO)C[C@@H](C)[C@H](CN(C)C(=O)Nc2ccccc2)O3)cc1	0.0	x	x	x	-3.1	x
COc1ccc2c(c1)CCC(C)N2S(=O)(=O)c1ccc(C2CNC(=O)C2)cc1 (stereo not drawn)	0.8	0.3	20.5	-0.1	x	0.4
Cc1ccc(S(=O)(=O)Nc2ccccc2F)cc1C(=O)NCCCN1CCCC1=O	x	-1.3	14.3	29.2	-1.8	0.0
Cc1ccc2oc(=O)c3cc(C(=O)NCCCN4CCC(C)CC4)sc3c2c1	0.3	x	x	x	x	x
C[C@@H]1CN([C@H](C)CO)S(=O)(=O)c2ccc(C#CCN(C)C)cc2O[C@H]1CN(C)Cc1ccccc1	0.2	x	x	x	4.5	x
O=C(Nc1ccc2c(c1)[C@H]1C[C@H](CC(=O)N3CCOCC3)O[C@@H](CO)[C@H]1O2)NC1CCCC1	2.3	x	x	x	-1.8	x
Cc1ccc(-n2nnnc2SCC(=O)NCC2CCCO2)cc1C (stereo not drawn)	-0.9	1.3	12.5	x	-1.0	-100.6
COc1ccc(N2CCN(CC(=O)Nc3c(C)cc(C)cc3C)CC2)cc1	x	2.7	12.5	4.2	-1.4	0.4
CC(C)Oc1ccc(C(=O)Nc2cc(S(=O)(=O)N3CCOCC3)ccc2N2CCOCC2)cc1	1.1	2.4	1.8	x	0.9	-0.1
N#C/C(=C\c1cccc(O)c1)C(=O)N1CCCCC1	0.1	-3.4	i	31.2	3.1	x
O=C(O)C1C2CCC(C2)C1C(=O)Nc1cc(F)ccc1F (stereo not drawn)	x	4.3	16.7*	12.0	-0.3	-0.1
CC(C)CCN1CC(C(=O)N2CCN(c3ccc(F)cc3)CC2)CC1=O (stereo not drawn)	x	2.2	16.7*	13.2	3.7	0.2
CC(=O)N1CC[C@@H]2[C@H]1c1cc(-c3ccc(C#N)cc3)ccc1N(C)[C@H]2CO	1.2	x	x	x	-0.4	x
CCC(=O)N(C)C[C@H]1Oc2ncc(C3=CCCC3)cc2C(=O)N([C@H](C)CO)C[C@@H]1C	-0.2	x	x	x	-1.6	x
Cc1ccc(NS(=O)(=O)c2ccc3c(c2)n(C)c(=O)n3C)c(C)c1	0.6	-1.7	i	34.4	7.2	x
COc1ccc(OCC(=O)NC2CCCN(Cc3ccc(Cl)cc3)C2)cc1 (stereo not drawn)	-4.0	32.4	x	12.2	4.2	i
O=S(=O)(Cc1ccc(Cl)cc1)N1CCN(Cc2ccccc2)CC1	-1.4	4.6	122.4*	-4.1	x	0.1
CC(C)c1ccc(OCCCCN2CCCCC2)cc1	0.7	-0.6	i	10.0	0.3	x
CN(C)CCCNc1oc(-c2ccccc2)nc1C#N	x	-5.0	-5.9	25.3	-0.2	x
O=c1ncn(-c2cccc(Cl)c2)c2ccccc12	0.1	-8.0	+	x	x	618.7	HeLa tox=0.5
Cc1ccc(S(=O)(=O)NCCC(=O)O)cc1	x	1.8	33.3*	-2.0	-0.7	0.0
COc1ccc(NC(=O)COc2cccc3c2CCNC3=O)cc1	-0.7	3.2	27.5*	x	x	3.2
Cc1cnc(C(=O)Nc2ccc(-n3cnnn3)cc2)cn1	x	5.9	3.7	-9.6	22.8	x
O=C(NCc1ccco1)c1cc2n(n1)C(C(F)(F)F)CC(c1ccc(Cl)c(Cl)c1)N2 (stereo not drawn)	x	10.3	14.3	13.4	-2.6	903.2
Brc1ccccc1OCCCCn1cnc2ccccc21	0.9	15.2	-0.1	30.2	x	x
SMILES	TcdB inh	Yp Topo-I inh	Vc quorum ag-1	DUSP3 inh	BioA inh	Vc quorum ag-2	others
O=C(COc1ccccc1)NC1CCCN(Cc2ccccc2)C1 (stereo not drawn)	x	x	x	x	x	x	HeLa tox=5.2
CCOc1ccc2nc(N3CCC(C(=O)NC4CCCCC4)CC3)sc2c1	-1.6	3.0	-2.0	-25.6	-0.8	x
Cc1ccc(OCCC(=O)OCC(=O)Nc2ccc3c(c2)OCO3)cc1	1.1	0.2	14.3	x	-1.2	-0.1
Cc1ccc(NC(=O)C(C)N2C(=O)C3CC=C(Cl)CC3C2=O)cc1 (stereo not drawn)	x	-5.3	-0.9	-5.7	-1.0	x
COCCNC(=O)c1cnn2c1NC(c1ccco1)CC2C(F)(F)F (stereo not drawn)	x	-0.9	16.7*	13.3	-1.8	0.3
CC1(C)NC(=O)N(CCOCCOc2ccc3ccccc3c2Br)C1=O	x	13.9	14.3	14.0	0.9	0.7
CCc1cccc(OCCn2nc(C(=O)O)c3ccccc3c2=O)c1	1.7	2.8	-0.9	4.5	x	x
CO[C@@H]1CN(C)C(=O)c2ccc(NS(=O)(=O)c3ccccc3F)cc2OC[C@H](C)NC[C@@H]1C	0.4	x	x	x	-0.8	x

Compound activity deposited in PubChem BioAssay by several laboratories.
